An excerpt weighted towards active compounds, which were near 1.9% of everything screened.
S1P1 ag-PAM = S1P1 (human) agonism or agonism potentiation; P21453; S1P1 CRE-bla cells, forskolin, beta-lactamase FRET, potentiator mode; S1P1 agonist co-added at EC20, 2 nM; 100% = saturating reference agonist, 0% = basal; activation, % at 9.5 µM; hit rate 0.57% among 56,000; AID 449;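 active means activation above a cutoff set at the mean activation of all tested compounds plus 3 SD, cut at about 54% in these data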;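 further: forskolin at 4 µM as EC80 and the EC20 agonist is SEW2871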
Hsp90 block = displaces geldanamycin probe from tumor Hsp90 | P07900 | NCI-N417 lysate Hsp90, Cy3B-geldanamycin FP displacement | inhibition, % at 30 µM | hit rate 0.35% among 64,000;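 active means inhibition above 50%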
SKBR3 24h inh = SK-BR-3 proliferation inhibitors; hit rate 0.47% among 41,000; viability, % at 10 µM; AID 847; SK-BR-3 viability, CellTiter-Glo ATP luminescence, 24 h; active compounds read low;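 active means viability at or below the median of all test compounds minus 3 SD, in both replicates if run twice, cut at about 45% in these data; inconclusive means duplicate replicates that disagree with each other; inactive means viability above that cutoff in every replicate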
HER2 expr 66K = lowers expression of human Her2 kinase. hit rate 0.69% among 65,000. SKBR-3 HER2 protein level, AlphaScreen, 18-24 h; active compounds read low. HER2 level % of control, % at 10 µM. AID 645;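 active means HER2 level under 5% of the carrier-only control; inconclusive means no clear call, values can overlap the other calls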;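 further: lower value means stronger loss of Her2 protein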
TNAP act DEA = activates human TNAP at intermediate phosphate acceptor concentration; activation factor at 20 µM; P05186; AID 813; 64,000 tested, under 10 active; purified TNAP, CDP-star luminescence, 100 mM DEA, 30 min; active compounds read high; scale: 0 levamisole-inhibited, 1 vehicle-only enzyme;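 active means activation factor of at least 2 at 20 µM, relative to controls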
BAP1 block = inhibitors of human BAP1 deubiquitinase; Q92560; recombinant BAP1, Ub-AMC hydrolysis fluorescence kinetic; active compounds read low; activity remaining (% of control), % at 20 µM; hit rate 0.48% among 72,000; AID 436;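 active means activity remaining at or below 50% of control, provided the compound also passes the data quality filters; inactive means the rest, including low values that fail the filters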
Of the large screens only hits and unclear results are named; the others gave an inactive call.

CCSc1nnc2c(n1)OC(c1ccc(C(=O)O)cc1)N(C(C)=O)c1ccccc1-2 (stereo unspecified)	Hsp90 block 89.2 (no result: SKBR3 24h inh)
C=CCn1c(=N)n(CC(O)c2ccc(OCC)cc2)c2ccccc21 (stereo unspecified)	none (no result: S1P1 ag-PAM, Hsp90 block, SKBR3 24h inh, HER2 expr 66K, TNAP act DEA)
O=C(NCc1ccccc1)N1CCN(c2ccc(Cl)c(Cl)c2)CC1	S1P1 ag-PAM 99.8
Cc1[nH]nc2c1C(C1CC=CCC1)C(C#N)=C(N)O2 (stereo unspecified)	HER2 expr 66K -10.5
Cc1ccc(Nc2cccccc2=O)cc1	none
COCCCN1C(=O)C(=O)/C(=C(/O)c2ccc(OCC(C)C)cc2)C1c1cccnc1 (stereo unspecified)	HER2 expr 66K -20.8
CSc1ccccc1NC(=O)c1cc(CC(C)C)on1	none (no result: SKBR3 24h inh)
Cc1occc1C(=O)N1CCN(c2ccc(Cl)c(Cl)c2)CC1	S1P1 ag-PAM 69.3
COc1ccc(-c2nc3cc(NC(=O)Cc4ccc(OC)c(OC)c4)ccc3o2)cc1	S1P1 ag-PAM 80.7 (not shown: BAP1 block)
Cc1cc(C)n(-c2c(F)c(F)c(CN3CCOCC3)c(F)c2F)n1	HER2 expr 66K -20.7
COc1cccc(C(=O)NC2CC3CCCC(C2)N3CC(=O)Nc2ccc(N(C)C)cc2)c1 (stereo unspecified)	none (no result: S1P1 ag-PAM, Hsp90 block, BAP1 block)
O=S(=O)(c1ccc2ccccc2c1)N1CCCCC1	none (no result: SKBR3 24h inh)
CCOC(=O)N1CCN(S(=O)(=O)c2c(C)cc(C)cc2C)CC1	none
COc1ccc(C(=O)C(CN2CCCC2)c2ccccc2)cc1 (stereo unspecified)	HER2 expr 66K -6.9
O=C(c1ccc(F)cc1)C(CN1CCOCC1)c1ccccc1 (stereo unspecified)	SKBR3 24h inh 22.2, HER2 expr 66K -19.2
Cc1cc(C)c2cc(CN(Cc3ccco3)C(=O)NCc3ccccc3)c(=O)[nH]c2c1	SKBR3 24h inh 37.1
Cn1c(NCC(O)c2ccccc2)nc2c1c(=O)n(Cc1ccc(Cl)cc1)c(=O)n2C (stereo unspecified)	HER2 expr 66K -28.3
O=S(=O)(CC(CN1CCCC1)N1CCCC1)c1ccc2ccccc2c1 (stereo unspecified)	HER2 expr 66K -12.8
Cc1cc(C)c2cc(CN(CCO)C(=O)Nc3ccc(F)cc3)c(=O)[nH]c2c1	none
CS(=O)(=O)N(CC(=O)NCc1ccco1)c1cc(C(F)(F)F)ccc1Cl	none
CCN(C1CCCCC1)S(=O)(=O)c1ccc(S(=O)(=O)NCc2ccncc2)cc1	S1P1 ag-PAM 87.5
N#CC(Cc1ccc(O)c(O)c1)C(=O)N1CCc2ccccc21 (stereo unspecified)	Hsp90 block 81.0 (no result: S1P1 ag-PAM, SKBR3 24h inh, HER2 expr 66K, TNAP act DEA)
O=C1CC(Sc2nnc(-c3ccccc3O)o2)C(=O)N1c1ccccc1 (stereo unspecified)	HER2 expr 66K -12.7 (no result: SKBR3 24h inh)
Cn1c(NCC(O)c2ccccc2)nc2c1c(=O)n(Cc1ccc(Cl)c(Cl)c1)c(=O)n2C (stereo unspecified)	none
CCC1CCCCN1CCCNC(=O)C1CCC(=O)N1Cc1ccc(C)cc1 (stereo unspecified)	none
Cc1nc(NC(=O)c2ccco2)sc1C(=O)Nc1ccc(Br)cc1	HER2 expr 66K -3.0 (no result: SKBR3 24h inh)
O=C(Nc1ccc(O)cc1)c1cc2n(n1)C(C(F)(F)F)CC(c1ccco1)N2 (stereo unspecified)	S1P1 ag-PAM 99.8 (no result: SKBR3 24h inh)
Cc1cccc(N(CC(=O)NC2CCCCC2)C(=O)CCC(=O)Nc2cc(C)ccn2)c1	none
Cc1sc2ncnc(OCC(=O)c3ccc(S(=O)(=O)N4CCCC4)cc3)c2c1C	none (no result: SKBR3 24h inh)
Cn1c(N2CCN(C(=O)NCc3ccccc3)CC2)nc2ccccc21	none
COC(=O)CSc1n[nH]c(-c2ccncc2)n1	none
O=C1OCCC1Sc1nnc(-c2ccccc2)o1 (stereo unspecified)	none (no result: SKBR3 24h inh)
O=C(CN1CCC(c2nc3ccccc3s2)CC1)NCc1cccs1	HER2 expr 66K -13.5
O=C(NCCCCCNC(=O)c1ccco1)c1ccco1	none
CCCC(=O)Nc1ccc(-c2nc3cc(C)c(C)cc3o2)cc1	S1P1 ag-PAM 81.7 (not shown: BAP1 block)
CCOC(=O)CSc1nc(C)c2cc(OC)ccc2n1	none
COc1ccc(CC(=O)Nc2cccc(-c3nnc(-c4cccc(C)c4)o3)c2)cc1OC	SKBR3 24h inh inconclusive, HER2 expr 66K -0.4 (no result: S1P1 ag-PAM)
c1ccc(C(CN2CCOCC2)c2ccccc2)cc1	none (no result: SKBR3 24h inh)
CCCC(=O)Nc1ccc2oc(-c3ccncc3)nc2c1	none
O=C(c1ccccc1)C(CCC(CN1CCOCC1)C(=O)c1ccccc1)CN1CCOCC1 (stereo unspecified)	S1P1 ag-PAM 92.6
CN1C(=O)C(C(=O)NC(C)(C)C)C2c3ccccc3OC13CCCCC23 (stereo unspecified)	HER2 expr 66K -29.9
O=C1c2ccccc2CC1Sc1nnc(-c2ccccn2)o1 (stereo unspecified)	none
COc1ccc(CC(=O)Nc2cccc(-c3nnc(-c4ccc(C)cc4)o3)c2)cc1OC	none (not shown: SKBR3 24h inh, BAP1 block)
COc1ccccc1Cn1c(=O)[nH]c2cccnc21	none
COc1ccc(CC(=O)Nc2ccc(-c3nnc(-c4ccccc4)o3)cc2)cc1OC	none
Cc1cc(C)n(-c2c(F)c(F)c(CN3CCCCC3)c(F)c2F)n1	none
CC1Cc2ccccc2N1c1ncnc2nc[nH]c12 (stereo unspecified)	S1P1 ag-PAM 93.3 (no result: SKBR3 24h inh)
COc1ccc(OC)c(N2C(=O)C(Cl)=C(N3CCOCC3)C2=O)c1	none (no result: SKBR3 24h inh)
CC(C)CCN1CC(C(=O)NCc2ccccc2)CC1=O (stereo unspecified)	none (no result: SKBR3 24h inh)
Cc1cc(-c2nnco2)c(C)n1-c1ccc(F)cc1	HER2 expr 66K 4.7 (no result: S1P1 ag-PAM, Hsp90 block, BAP1 block)
O=C(N1CCOCC1)N1CCCC(c2nc(-c3cccs3)no2)C1 (stereo unspecified)	none (no result: SKBR3 24h inh)
COc1cccc(C(=O)NC2CC3CCCC(C2)N3CC(=O)Nc2ccccc2)c1 (stereo unspecified)	Hsp90 block 94.9
COc1ccc(NC(=O)C2C(=O)N(C)C3(C)CC2c2ccccc2O3)cc1 (stereo unspecified)	none
CC(C)n1c(N2CCN(CC(=O)NCc3cccs3)CC2)nc2ccccc21	none
CCOc1ccccc1-n1c(SCC(=O)Nc2ccc(CC)cc2)nc2n[nH]c(C)c2c1=N	SKBR3 24h inh 30.5 (not shown: TNAP act DEA, BAP1 block)
CC(=O)Nc1ccc(-c2nc3cc(S(=O)(=O)c4ccc5oc(-c6ccc(NC(C)=O)cc6)nc5c4)ccc3o2)cc1	none (no result: S1P1 ag-PAM, Hsp90 block, SKBR3 24h inh, HER2 expr 66K, TNAP act DEA)
O=C(Cc1ccccc1)N1CCCC(c2nc(-c3cccs3)no2)C1 (stereo unspecified)	SKBR3 24h inh 41.4
Cc1cc(SCC(N)=O)nc(SCC(=O)c2ccccc2)n1	Hsp90 block 90.6
COc1ccc(N2C(=O)CC(Sc3nnc(-c4ccccc4)o3)C2=O)cc1 (stereo unspecified)	HER2 expr 66K -18.1 (no result: SKBR3 24h inh)
Cn1c(Cn2c(=O)sc3ccccc32)nnc1SCC(=O)Nc1ccc(F)cc1	none (no result: SKBR3 24h inh)

Compound activity: PubChem BioAssay, several laboratories
